The supplement of paper PMC9262897, “Low-cost anti-mycobacterial drug discovery using engineered E. coli” (Nature Communications, 2022)
Where a name gives a salt, the structure may show the parent alone. ± gives the standard deviation of the averaged measurements.

Legend:
Test in all cases: growth (OD600 after 10 h); higher = more growth (less inhibition)
[1] = tested on: E. coli TESEC Alr+ wild-type control; conditions: compound 0.1 mM; raw OD600 reference: median of DMSO wells 0.241, cell-free background 0.041
Experimental: (§1)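 TESEC Mtb Alr E. coli, or the Alr+ wild-type control, in 384-well plates with Prestwick library compounds at 0.1 mM and 1% DMSO, across arabinose induction levels of 1E3 to 1E7 nM. Growth is read as OD600 after 10 h at 37 °C in triplicate biological replicates.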

[2] = tested on: E. coli TESEC Mtb Alr; conditions: compound 0.1 mM
Experimental: as §1

[3] = tested on: E. coli TESEC Mtb Asd; conditions: compound 0.1 mM
Experimental: (§2)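 TESEC E. coli strains in which the native enzyme is deleted and replaced by arabinose-inducible Mtb Asd, DapB, CysH or TrpD, each grown in its selective medium. Strains were screened against the Prestwick library at 0.1 mM and 1% DMSO in 384-well format at low and high arabinose induction. Growth is read as OD600 after 10 h in triplicate.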

[4] = tested on: E. coli TESEC Mtb DapB; conditions: compound 0.1 mM
Experimental: as §2

[5] = tested on: E. coli TESEC Alr+ wild-type control; conditions: compound 0.1 mM; raw OD600 reference: median of DMSO wells 0.49, cell-free background 0.052
Experimental: (§3)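 TESEC Mtb Alr E. coli (ΔaraC ΔtolC ΔentC Δalr ΔdadX, arabinose-inducible Mtb Alr) or the Alr+ wild-type control strain, grown in defined M9-fructose medium without D-alanine in 96-well plates with Prestwick library compounds at 0.1 mM and 1% DMSO. Low Alr induction is 0.1 µM arabinose and high induction is 10 mM arabinose.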

[6] = tested on: E. coli TESEC Mtb Alr; conditions: compound 0.1 mM; remark: listed apart in the source
Experimental: as §3

[7] = arabinose 1000 nM, raw OD600 reference: median of DMSO wells 0.294, cell-free background 0.041
[8] = arabinose 10000 nM, raw OD600 reference: median of DMSO wells 0.264, cell-free background 0.041
[9] = arabinose 100000 nM, raw OD600 reference: median of DMSO wells 0.201, cell-free background 0.041
[10] = arabinose 1000000 nM, raw OD600 reference: median of DMSO wells 0.193, cell-free background 0.041
[11] = arabinose 10000000 nM, raw OD600 reference: median of DMSO wells 0.146, cell-free background 0.041
[12] = arabinose induction (level): High, raw OD600 reference: median of DMSO wells 0.331, cell-free background 0.041
[13] = arabinose induction (level): Low, raw OD600 reference: median of DMSO wells 0.417, cell-free background 0.041
[14] = arabinose induction (level): High, raw OD600 reference: median of DMSO wells […], cell-free background 0.041
[15] = arabinose induction (level): Low, raw OD600 reference: median of DMSO wells 0.227, cell-free background 0.041
[16] = arabinose 100 nM, raw OD600 reference: median of DMSO wells 0.413, cell-free background 0.052
[17] = arabinose 10000000 nM, raw OD600 reference: median of DMSO wells […], cell-free background 0.052

Row | SMILES | growth [1] | growth [2, 7] | growth [2, 8] | growth [2, 9] | growth [2, 10] | growth [2, 11] | growth [3, 12] | growth [3, 13] | growth [4, 14] | growth [4, 15] | growth [5] | growth [6, 16] | growth [6, 17]
1 | Clc1cc(Cl)c(OCC#CI)cc1Cl [Haloprogin] | 0.128 ± 0.027 | 0.249 ± 0.015 | 0.197 ± 0.0027 | 0.216 ± 0.004 | 0.137 ± 0.0043 | 0.168 ± 0.0052 | 0.242 ± 0.037 | 0.276 ± 0.095 | 0.245 ± 0.04 | 0.259 ± 0.018 | 0.195 ± 0.037 | 0.386 ± 0.027 | 0.104 ± 0.0032
2 | COc1c(N2CCNC(C)C2)c(F)cc2c(=O)c(C(=O)O)cn(C3CC3)c12 (stereo unspecified) [Gatifloxacin] | 0.0447 ± 0.0053 | 0.0402 ± 0.00046 | 0.0396 ± 0.0002 | 0.04067 ± 0.00032 | 0.03983 ± 0.00029 | 0.0409 ± 0.00055 | 0.0508 ± 0.0018 | 0.0482 ± 0.0013 | 0.04873 ± 0.00025 | 0.04953 ± 0.00047 | 0.05293 ± 0.00023 | 0.0533 ± 0.00079 | 0.0521 ± 0.0016
3 | CC(=O)c1ccc2c(c1)N(CCCN(C)C)c1ccccc1S2 [Acetopromazine maleate salt] | 0.183 ± 0.0048 | 0.228 ± 0.0028 | 0.263 ± 0.016 | 0.208 ± 0.023 | 0.123 ± 0.0016 | 0.152 ± 0.0028 | 0.214 ± 0.025 | 0.301 ± 0.033 | 0.188 ± 0.012 | 0.217 ± 0.021 | 0.47 ± 0.012 | 0.399 ± 0.011 | 0.322 ± 0.015
4 | Cc1ccc(O)c([C@H](CCN(C(C)C)C(C)C)c2ccccc2)c1 [Tolterodine tartrate] | 0.163 ± 0.0078 | 0.245 ± 0.0098 | 0.283 ± 0.0087 | 0.201 ± 0.0068 | 0.148 ± 0.0076 | 0.191 ± 0.0035 | 0.245 ± 0.032 | 0.38 ± 0.025 | 0.198 ± 0.018 | 0.238 ± 0.036 | 0.55 ± 0.029 | 0.417 ± 0.0075 | 0.3 ± 0.013
5 | CCc1nc(N)nc(N)c1-c1ccc(Cl)cc1 [Pyrimethamine] | 0.1323 ± 0.0013 | 0.123 ± 0.0079 | 0.0978 ± 0.0026 | 0.123 ± 0.0035 | 0.0795 ± 0.0019 | 0.139 ± 0.002 | 0.17 ± 0.024 | 0.179 ± 0.015 | 0.173 ± 0.016 | 0.191 ± 0.044 | 0.5321 ± 0.0036 | 0.401 ± 0.026 | 0.261 ± 0.018
6 | Cc1ccc(/C(=C\CN2CCCC2)c2ccccn2)cc1 [Triprolidine hydrochloride] | 0.223 ± 0.0078 | 0.27 ± 0.014 | 0.257 ± 0.0035 | 0.213 ± 0.017 | 0.176 ± 0.0043 | 0.141 ± 0.005 | 0.264 ± 0.029 | 0.427 ± 0.05 | 0.165 ± 0.0066 | 0.214 ± 0.055 | 0.464 ± 0.026 | 0.41 ± 0.0077 | 0.368 ± 0.019
7 | CN(C)CCN(Cc1ccc(Cl)cc1)c1ccccn1 [Chloropyramine hydrochloride] | 0.189 ± 0.0042 | 0.245 ± 0.0086 | 0.265 ± 0.0041 | 0.201 ± 0.0069 | 0.148 ± 0.0046 | 0.128 ± 0.006 | 0.171 ± 0.017 | 0.43 ± 0.013 | 0.185 ± 0.02 | 0.208 ± 0.016 | 0.432 ± 0.016 | 0.399 ± 0.0085 | 0.314 ± 0.012
